From article PMC4336329 (PLoS ONE, 2015) come the findings set out here.

SMILES strings stand for the structures. About 14,000 (4.5%) of roughly 310,000 compounds showed an effect of 50% or more. Effects have a minus sign here. This is one part of a sample in which strong results are shown more often than they occur.
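Note: peak tail current of the secondary pulse compared with the same well before compound.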

For the assay, the target named is human ether-à-go-go-related gene (hERG) potassium channel (human, UniProt Q12809). Nature of the assay: primary screen, population patch clamp on CHO cells stably expressing hERG; higher = less effect of the substance.
Sequence of human ether-à-go-go-related gene (hERG) potassium channel (Q12809 whole entry, looked up): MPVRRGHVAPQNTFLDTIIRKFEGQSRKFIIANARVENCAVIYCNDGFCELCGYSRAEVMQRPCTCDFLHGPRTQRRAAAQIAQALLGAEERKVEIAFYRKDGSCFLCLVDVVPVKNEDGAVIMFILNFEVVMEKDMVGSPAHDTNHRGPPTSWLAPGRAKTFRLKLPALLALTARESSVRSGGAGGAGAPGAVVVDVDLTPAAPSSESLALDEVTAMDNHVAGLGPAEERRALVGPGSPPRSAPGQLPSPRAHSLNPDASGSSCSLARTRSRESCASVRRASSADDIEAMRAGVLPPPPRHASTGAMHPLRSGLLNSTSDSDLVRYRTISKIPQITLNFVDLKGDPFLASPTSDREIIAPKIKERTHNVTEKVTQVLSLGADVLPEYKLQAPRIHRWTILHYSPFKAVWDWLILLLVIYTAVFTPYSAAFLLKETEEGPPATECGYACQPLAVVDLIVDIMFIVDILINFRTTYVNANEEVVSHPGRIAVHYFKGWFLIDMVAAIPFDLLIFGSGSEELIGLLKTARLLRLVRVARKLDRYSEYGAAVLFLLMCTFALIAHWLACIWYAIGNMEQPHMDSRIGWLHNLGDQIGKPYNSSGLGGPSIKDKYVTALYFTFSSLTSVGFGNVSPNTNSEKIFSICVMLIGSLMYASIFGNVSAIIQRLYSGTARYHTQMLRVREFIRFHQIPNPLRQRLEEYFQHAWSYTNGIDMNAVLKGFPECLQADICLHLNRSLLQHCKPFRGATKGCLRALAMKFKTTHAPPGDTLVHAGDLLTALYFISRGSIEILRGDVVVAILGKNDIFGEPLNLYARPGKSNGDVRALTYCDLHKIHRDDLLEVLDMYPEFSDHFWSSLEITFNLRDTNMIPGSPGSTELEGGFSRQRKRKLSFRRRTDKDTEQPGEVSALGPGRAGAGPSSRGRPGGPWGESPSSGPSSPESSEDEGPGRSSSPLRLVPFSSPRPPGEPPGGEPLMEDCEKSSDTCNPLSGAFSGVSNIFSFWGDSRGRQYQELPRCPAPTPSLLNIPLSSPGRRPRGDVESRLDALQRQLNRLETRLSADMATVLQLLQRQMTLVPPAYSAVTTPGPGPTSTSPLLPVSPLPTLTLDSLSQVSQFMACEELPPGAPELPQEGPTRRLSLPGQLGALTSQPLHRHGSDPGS
With `CCOCC(=O)Nc1cc([N+](=O)[O-])ccc1OC`, the “hERG current change (%, negative = inhibition) at 10uM” value is 15.7%. As for `CCOC(=O)c1c(C)sc(Sc2ccc(Cl)cc2[N+](=O)[O-])c1OC`, the “hERG current change (%, negative = inhibition) at 10uM” value is on record as 11.3%. With `O=C1NC2(CCc3ccccc32)C(=O)N1CCOc1ccc(Cl)cc1` (centres unmarked), the “hERG current change (%, negative = inhibition) at 10uM” value was -29.8%. As for `CC(c1ccco1)N(C(=O)c1cccc(S(=O)(=O)N(C)C)c1)c1ccccn1` (centres unmarked), the “hERG current change (%, negative = inhibition) at 10uM” value is listed as 16%. With `Cc1ccc(OC(C)C(=O)N2CCCc3ccccc32)cc1` (centres unmarked), the “hERG current change (%, negative = inhibition) at 10uM” value was determined as -16.3%. As for `CCCc1nn(C)c2c(=O)[nH]c(-c3cc(S(=O)(=O)N(CCO)CCO)ccc3OCC)nc12`, the “hERG current change (%, negative = inhibition) at 10uM” value is reported as 0.59%.

As for `COc1ccc(NS(=O)(=O)c2cc(NC(=O)c3ccc(=O)[nH]c3)ccc2C)cc1`, the “hERG current change (%, negative = inhibition) at 10uM” value is reported as 15.1%.

With `Cc1ccc2c(c1)c1c(n2CC(O)CN2CCC(C)CC2)CCCC1` (centres unmarked), the “hERG current change (%, negative = inhibition) at 10uM” value was -58.1%. The figure for `Cc1nc(C(C)N(C)Cc2c(C(=O)N3CCCCC3)nc3c(C)cccn23)c(C)s1` (centres unmarked) is -22.7%; for `Cl.N=c1n(CCO)c2ccccc2n1CCOc1ccc(Cl)cc1Cl` it is -63.8%.

For `CC(C)CCNC(=O)CCn1nc(-c2ccc(Cl)cc2)ccc1=O`, the “hERG current change (%, negative = inhibition) at 10uM” value is recorded as -54.6%. For the molecule `Cc1cc(NS(=O)(=O)c2ccc(NC(=O)CSc3nc4ncc(Br)cc4[nH]3)cc2)nc(C)n1`, the “hERG current change (%, negative = inhibition) at 10uM” value is given as 20.8%. To `C/C(=C/c1ccccc1)C(=O)N1CC(C)OC(C)C1` (centres unmarked) belongs 11.7%.

For `Cc1ccc(C(=O)NCCN(C)C)cc1C`, the “hERG current change (%, negative = inhibition) at 10uM” value is 7.22%.

As for `CCCCN(C)C(=O)c1cc2c(Cl)nc3ccccc3c2s1`, the “hERG current change (%, negative = inhibition) at 10uM” value is -4.12%. Turning to `Cl.Fc1ccc(COc2ccc(Br)cc2CNCc2ccncc2)cc1`, the “hERG current change (%, negative = inhibition) at 10uM” value is given as -74.7%. In the case of `c1ccc2[nH]c(CSc3nnc(-c4ccncc4)o3)nc2c1`, the “hERG current change (%, negative = inhibition) at 10uM” value was -24.8%. For the molecule `Cc1cc(NC(=O)CSc2ccc3nnc(-c4ccccn4)n3n2)no1`, the “hERG current change (%, negative = inhibition) at 10uM” value is -6.72%. As to `COc1ccc(C2C(C(=O)N3CCCC3)c3cc(OC)c(OC)cc3C(=O)N2C)cc1OC` (centres unmarked), the “hERG current change (%, negative = inhibition) at 10uM” value is listed as 0.414%. Consider `Cc1sc(/C=C2\C(=O)ON=C2c2ccccc2)cc1Br`, for which the “hERG current change (%, negative = inhibition) at 10uM” value is recorded as 14.8%.

Take `CN(C)/C=N/c1nc2nccc(-c3ccc(F)cc3)n2n1`: the “hERG current change (%, negative = inhibition) at 10uM” value was 13.8%. The figure for `O=[N+]([O-])c1ccc(N2CCN(CCO)CC2)cc1Sc1nc2ccccc2[nH]1` is -12.4%. Take `COc1cccc(CNc2ccccc2O)c1OCc1ccccc1F`: the “hERG current change (%, negative = inhibition) at 10uM” value is listed as -1.17%. `COc1ccc(CCNC(=O)COc2ncnc3cc([N+](=O)[O-])ccc23)cc1`: the “hERG current change (%, negative = inhibition) at 10uM” value came out at -16.5%. For `Cc1cccc(-n2cc(CNCCc3nc(C)cc(C)n3)c(-c3cccc(F)c3)n2)c1`, the “hERG current change (%, negative = inhibition) at 10uM” value is given as -67.9%. `Cc1sc(NC(=O)c2ccco2)c(C(c2ccncc2)N2CCOCC2)c1C` (centres unmarked): the “hERG current change (%, negative = inhibition) at 10uM” value is reported as -37.1%.

As to `Nc1nonc1C(=O)NCCNC(=O)c1ccccc1F`, the “hERG current change (%, negative = inhibition) at 10uM” value is on record as 4.12%.

For the molecule `Cc1ccc(C(=O)n2c3ccccc3c3ccccc32)cc1`, the “hERG current change (%, negative = inhibition) at 10uM” value is 15.9%. As to `COc1cccc(CC2(CO)CCCN(Cc3ccccc3-c3ccco3)C2)c1` (centres unmarked), the “hERG current change (%, negative = inhibition) at 10uM” value is -75.8%. In the case of `CCNC(=O)/C(=C\c1ccc2c(c1)OCO2)NC(=O)c1ccc(Br)cc1`, the “hERG current change (%, negative = inhibition) at 10uM” value is recorded as -69.7%. As to `OC(COc1ccc(Br)cc1)CN1CCN(c2ccccc2)CC1` (centres unmarked), the “hERG current change (%, negative = inhibition) at 10uM” value is reported as -21.2%. As for `CCOc1ccc(/C(O)=C2/C(=O)C(=O)N(CCN(CC)CC)C2c2ccco2)cc1` (centres unmarked), the “hERG current change (%, negative = inhibition) at 10uM” value turned out to be -10%. To `CCOc1ccc2oc(C(=O)NCc3nc4ccccc4[nH]3)c(C)c2c1` belongs 10.3%; to `CCNS(=O)(=O)c1ccc(CCC(=O)NCc2ccccn2)cc1`, 13.5%. In the case of `CCOC(=O)N1CCc2c(sc3ncn(C)c(=O)c23)C1`, the “hERG current change (%, negative = inhibition) at 10uM” value is listed as 5.05%. On to `CS(=O)(=O)N(Cc1ccc(C(=O)NN=C2CCCCCC2)cc1)c1ccccc1`, for which the “hERG current change (%, negative = inhibition) at 10uM” value is on record as -7.08%. In the case of `Cc1cc(C(=O)N/N=C/c2c[nH]c3ccccc23)cs1`, the “hERG current change (%, negative = inhibition) at 10uM” value is on record as -8.33%.

Consider `COc1cc(N(C)C)c([N+](=O)[O-])cc1C(=O)N1CCN(Cc2ccccc2)CC1`, for which the “hERG current change (%, negative = inhibition) at 10uM” value was 9.99%.

Regarding `C[n+]1c(-c2ccccc2)cc(-c2ccc(Cl)cc2)cc1-c1ccccc1.[O-][Cl+3]([O-])([O-])[O-]`, the “hERG current change (%, negative = inhibition) at 10uM” value is listed as -84.1%. Regarding `COc1ccccc1Nc1c2ccccc2nc2ccccc12`, the “hERG current change (%, negative = inhibition) at 10uM” value is given as -71%. With `CC(C)CN(CC(C)C)C(=O)CN1C(=O)NC2(CCc3ccccc3C2)C1=O` (centres unmarked), the “hERG current change (%, negative = inhibition) at 10uM” value is given as -8.61%.

On to `COCCCNC(=O)c1cc2c(=O)n3cccc(C)c3nc2n(C(C)C)c1=N`, for which the “hERG current change (%, negative = inhibition) at 10uM” value was -65.5%. To `CCC(C(=O)Nc1ccncc1)c1ccccc1` (centres unmarked) belongs 0.0329%; to `CN1CCCC(OC(=O)c2ccc(S(=O)(=O)N(C)C)cc2)C1.Cl` (centres unmarked), 8.58%; to `COc1ccccc1CNC(=O)CN(c1ccc(C)cc1)S(=O)(=O)c1c(C)nn(C)c1C`, -24.1%. With `COc1ccc(CN2CCOCCOCCN(Cc3ccc(OC)cc3)CCOCCOCC2)cc1`, the “hERG current change (%, negative = inhibition) at 10uM” value is -77.3%. In the case of `CCOC(=O)C1(Cc2ccccc2)CCN(Cc2ccon2)CC1`, the “hERG current change (%, negative = inhibition) at 10uM” value worked out at 0.71%. Turning to `Cc1ccc(Cl)cc1N1CCN(CC(=O)Nc2ccc3[nH]c(=O)[nH]c3c2)CC1`, the “hERG current change (%, negative = inhibition) at 10uM” value is 11.1%. On to `CN(CC(=O)Nc1cccc(F)c1)C(=O)/C=C/c1cn(Cc2ccccc2)nc1-c1cccnc1`, for which the “hERG current change (%, negative = inhibition) at 10uM” value is -48.8%. On to `Cc1ccc(NC(=O)C2=COCCO2)cc1S(=O)(=O)N1CCOCC1`, for which the “hERG current change (%, negative = inhibition) at 10uM” value is -0.0399%.

Turning to `O=C(Cn1ncc2c(=O)oc3ccccc3c21)NCCC1=CCCCC1`, the “hERG current change (%, negative = inhibition) at 10uM” value is recorded as -3.92%.

In the case of `CN(C)S(=O)(=O)c1cccc(NC(=O)c2ccc(OC(F)(F)F)cc2)c1`, the “hERG current change (%, negative = inhibition) at 10uM” value is -27.8%. In the case of `COc1ccc(OC)c(NC(=O)c2c3c(nc4ccccc24)CCC3)c1`, the “hERG current change (%, negative = inhibition) at 10uM” value stood at -21.8%.

In the case of `COCCNC(=O)C1CC(c2ccc([N+](=O)[O-])cc2)=NO1` (centres unmarked), the “hERG current change (%, negative = inhibition) at 10uM” value was -0.798%. Take `Cc1cc(N2CCOCC2)n2nc(-c3cccc(F)c3)cc2n1`: the “hERG current change (%, negative = inhibition) at 10uM” value was 0.119%.

Consider `C[C@H]1CN=C(Nc2ccccc2)N1CCC1CCCCC1`, for which the “hERG current change (%, negative = inhibition) at 10uM” value is given as -46.8%. Turning to `COc1ccc(S(=O)(=O)N2CCCC(N(C)CCc3ccccc3)C2)cc1OC` (centres unmarked), the “hERG current change (%, negative = inhibition) at 10uM” value is listed as -66.5%. Regarding `CCN1CCN(c2ccc([N+](=O)[O-])cc2C#N)CC1`, the “hERG current change (%, negative = inhibition) at 10uM” value is -68.2%. As for `CCC(=O)Nc1ccc(Cl)c(NC(=O)c2ccc([N+](=O)[O-])cc2)c1`, the “hERG current change (%, negative = inhibition) at 10uM” value is on record as -5.07%.
